Results as given in PubChem BioAssay AID623994 (NMMLSC, 2012).
Potency and affinity values are given separately. The source made the active and inactive calls.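 How the source made its calls: active means compounds whose fitted concentration for half the maximal dye retention is below 100 µM; inactive means the rest.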

Molecular target: Multidrug resistance protein CDR2 (Candida albicans (strain SC5314 / ATCC MYA-2876)) (UniProt P78595)
Experiment: blockers of Nile Red efflux by Candida CDR2 – S. cerevisiae AD1-8u, singleplex, Cherry Pick2 set, dose response (AID 623994)
Details: S. cerevisiae AD1-8u expressing CaCDR2, Nile Red efflux; series mostly up to 100 µM

Multidrug resistance protein CDR2 (Candida albicans (strain SC5314 / ATCC MYA-2876)), sequence (P78595 whole entry, looked up): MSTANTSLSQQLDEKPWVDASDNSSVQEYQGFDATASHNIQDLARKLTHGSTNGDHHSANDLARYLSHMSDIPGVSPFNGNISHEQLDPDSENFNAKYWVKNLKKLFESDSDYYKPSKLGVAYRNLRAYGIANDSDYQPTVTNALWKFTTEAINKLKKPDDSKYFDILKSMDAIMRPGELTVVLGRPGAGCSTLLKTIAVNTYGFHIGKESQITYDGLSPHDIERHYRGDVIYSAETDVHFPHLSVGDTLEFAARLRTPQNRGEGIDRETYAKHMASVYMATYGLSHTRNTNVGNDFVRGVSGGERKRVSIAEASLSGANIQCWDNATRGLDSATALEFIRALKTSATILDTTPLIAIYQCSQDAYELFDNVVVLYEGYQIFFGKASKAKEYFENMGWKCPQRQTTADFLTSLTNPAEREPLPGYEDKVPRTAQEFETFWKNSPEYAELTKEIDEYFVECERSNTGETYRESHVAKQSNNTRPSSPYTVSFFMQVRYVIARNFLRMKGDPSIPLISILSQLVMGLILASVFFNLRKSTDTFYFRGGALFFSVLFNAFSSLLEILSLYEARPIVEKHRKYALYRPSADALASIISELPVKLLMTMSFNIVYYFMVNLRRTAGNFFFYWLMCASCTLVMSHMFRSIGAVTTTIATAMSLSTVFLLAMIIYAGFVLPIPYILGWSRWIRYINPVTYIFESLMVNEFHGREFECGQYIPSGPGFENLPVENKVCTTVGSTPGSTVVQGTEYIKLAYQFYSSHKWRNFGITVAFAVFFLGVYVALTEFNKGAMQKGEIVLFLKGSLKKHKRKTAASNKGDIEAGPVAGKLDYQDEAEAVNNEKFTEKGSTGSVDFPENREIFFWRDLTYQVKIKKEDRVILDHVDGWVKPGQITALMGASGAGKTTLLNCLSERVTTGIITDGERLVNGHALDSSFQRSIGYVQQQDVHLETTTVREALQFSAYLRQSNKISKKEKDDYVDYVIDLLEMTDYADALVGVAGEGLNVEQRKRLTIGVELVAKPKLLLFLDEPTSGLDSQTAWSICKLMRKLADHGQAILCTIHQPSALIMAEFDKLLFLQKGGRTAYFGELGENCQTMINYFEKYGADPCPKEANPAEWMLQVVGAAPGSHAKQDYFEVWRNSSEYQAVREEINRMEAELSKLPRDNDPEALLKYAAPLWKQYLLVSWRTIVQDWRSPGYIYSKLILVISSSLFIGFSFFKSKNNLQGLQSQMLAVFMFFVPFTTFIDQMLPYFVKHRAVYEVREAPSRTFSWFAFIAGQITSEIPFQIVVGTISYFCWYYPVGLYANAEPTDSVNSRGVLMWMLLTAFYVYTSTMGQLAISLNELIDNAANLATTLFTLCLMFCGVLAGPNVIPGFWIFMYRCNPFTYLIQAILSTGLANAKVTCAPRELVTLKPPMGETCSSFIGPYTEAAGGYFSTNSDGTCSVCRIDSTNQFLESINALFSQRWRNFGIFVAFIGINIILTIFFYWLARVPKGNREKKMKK

| Structure (SMILES) | outcome |
| --- | --- |
| O=C(C1CCCN(c2ncnc3c2nc2n3CCCCC2)C1)N1CCN(c2cccc(Cl)c2)CC1 (centres undefined) | inactive |
| COc1ccc(C(=O)NC2CC(C)(C)Cc3c2cnn3-c2ccccc2)c(OC)c1 (centres undefined) | inactive |
| COc1ccc(C2CC(c3ccccc3C(F)(F)F)=NN2c2ccc(S(N)(=O)=O)cc2)cc1 (centres undefined) | inactive |
| COc1cc(OC)c2ccc(=O)oc2c1C(CCN1CCCC1)c1ccc(N(C)C)cc1 (centres undefined) | inactive |
| CCC(Cc1ccccc1)OC(=O)c1ccccc1C(=O)O (centres undefined) | inactive |
| O=C(NC1CCCc2c1cnn2-c1ccccc1F)c1ccccn1 (centres undefined) | inactive |
| COc1cc(OC)c2ccc(=O)oc2c1C(CCN1CCCC(C)C1)c1ccc(N(C)C)cc1 (centres undefined) | inactive |
| CC(C)C(=O)N1CCN(c2ccccc2NC(=O)c2ccc3c(c2)OCCO3)CC1 | inactive |
| O=C(c1ccoc1)N1CCC2(CC1)Oc1ccc(F)cc1C(=O)C21CC(c2ccccc2)=NO1 (centres undefined) | inactive |
| O=C(CSc1nnc(Cc2cccs2)n1Cc1ccco1)Nc1ccc(Br)cc1 | inactive |
| CCO[C@@H]1OC(C(=O)Nc2ccccc2)=C[C@H](c2ccc(Br)cc2)[C@H]1CCCO | inactive |
| Cc1ccc2c(c1)[C@H]1[C@H](CO2)[C@H](c2ccccc2)[C@]2(C)C(=O)Nc3cc(F)c(F)cc3C(=O)N12 | inactive |
| COc1ccc(C2CC(c3cccc(OC)c3)=NN2c2ccc(S(N)(=O)=O)cc2)cc1 (centres undefined) | inactive |
| COc1ccc(C(=O)OCCc2ccc(O)cc2)cc1 | inactive |
